# Measured values reported in PubChem BioAssay (EPA / NIEHS).
# Inconclusive results are not listed. Activity calls are given as the source filed them. The calls were made as follows: active = hit-call score of the fitted dose curve at least 0.9, where 1 is the maximum; inconclusive = response in the unintended direction; inactive = score below 0.9.
# How the values were obtained:
# [1] = target: Neuropeptide Y receptor type 2 (Homo sapiens) (UniProt P49146); assay: NVS_GPCR_hNPY2: NovaScreen (NVS) G Protein-Coupled Receptor Assay for human Neuropeptide Receptor Y2 (NPY2) (AID 2283277)
# Procedure, shortened: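 Chemicals were first tested in duplicate at 25 uM, then actives in singleton concentration series to 50 uM. Tracer binding to SK-N-MC-derived protein measured cell-free after 1 h via filter scintillation; signal loss relative to DMSO.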
# [2] = target: human Thromboxane A2 Receptor (TXA2), TBXA2R (gene 6915) (UniProt P21731); assay: NVS_GPCR_hTXA2: NovaScreen (NVS) G Protein-Coupled Receptor Assay for human Thromboxane A2 Receptor (TXA2) (AID 2283282);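 also: actives reduce bound radioligand signal relative to DMSO baseline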
# Procedure, shortened: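 Screening ran at 25 uM in duplicate, with concentration series for confirmed actives. Each test measures radioligand binding to human platelet protein after 1 h, cell-free, using filter-based scintillation detection of signal loss relative to DMSO.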
# [3] = target: rat Serotonin, 5-Hydroxytryptamine Receptor 1 (5HT1), Non-Selective Binding, Htr1a (gene 24473) (UniProt P19327); assay: NVS_GPCR_r5HT1_NonSelective: NovaScreen (NVS) G Protein-Coupled Receptor Assay for rat Serotonin, 5-Hydroxytryptamine Receptor 1 (5HT1), Non-Selective Binding (AID 2283286)
# Procedure, shortened: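 Binding of a radioligand to rat cortex membranes is read by filtration and scintillation counting after 1 h. Compounds were screened at 25 uM in duplicate. Actives were then titrated to a top of 50 uM. DMSO is the baseline.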
# [4] = target: Muscarinic acetylcholine receptor M3 (Homo sapiens) (UniProt P20309); assay: NVS_GPCR_hM3: NovaScreen (NVS) G Protein-Coupled Receptor Assay for human Muscarinic, M3 Receptor (AID 2283272)
# Procedure, shortened: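 Radioligand displacement binding on human M3 receptor in CHO-derived membranes, 1 h incubation, filter-based scintillation counting. Primary screen in duplicate at 25 uM; actives followed up in concentration series; loss of signal versus DMSO.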
# [5] = target: Muscarinic acetylcholine receptor M2 (Homo sapiens) (UniProt P08172); assay: NVS_GPCR_hM2: NovaScreen (NVS) G Protein-Coupled Receptor Assay for human Muscarinic, M2 Receptor (AID 2283273)
# Procedure, shortened: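 Filter-based radiodetection read bound radioligand 1 h after dosing CHO-derived membrane protein. Single-concentration duplicates (25 uM) first, then concentration-response for actives; signal loss versus DMSO scored.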
# [6] = target: human Muscarinic, M4 Receptor, CHRM4 (gene 1132) (UniProt P08173); assay: NVS_GPCR_hM4: NovaScreen (NVS) G Protein-Coupled Receptor Assay for human Muscarinic, M4 Receptor (AID 2283274)
# Procedure, shortened: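 Filter-based scintillation counting of radioligand bound to CHO-expressed human M4 preparations after 1 h; loss of signal fitted versus DMSO. Initial duplicate testing at 25 uM, concentration-response follow-up for actives.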
# [7] = target: Muscarinic acetylcholine receptor M5 (Homo sapiens) (UniProt P08912); assay: NVS_GPCR_hM5: NovaScreen (NVS) G Protein-Coupled Receptor Assay for human Muscarinic, M5 Receptor (AID 2283275)
# Procedure, shortened: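 Chemicals passing a primary duplicate screen at 25 uM were run as singleton concentration series, maximum 50 uM. Displacement of a specific radioligand from CHO-extracted receptor was read by filter scintillation after 1 h, relative to DMSO.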
# [8] = target: human Opioid Receptor Delta 1 (Opiate D1), OPRD1 (gene 4985) (UniProt P41143); assay: NVS_GPCR_hOpiate_D1: NovaScreen (NVS) G Protein-Coupled Receptor Assay for human Opioid Receptor Delta 1 (Opiate D1) (AID 2283280)
# Procedure, shortened: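 Membrane preparations from CHO cells bearing the human receptor were incubated 1 h with test chemical, and bound radioligand was counted after filtration. Actives from 25 uM duplicate screening were retested in concentration-response.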
# [9] = tested on: 5-hydroxytryptamine receptor 2C (pig); assay: NVS_GPCR_p5HT2C: NovaScreen (NVS) G Protein-Coupled Receptor Assay for pig Serotonin, 5-Hydroxytryptamine Receptor 2C (5HT2C) (AID 2283288)
# Procedure, shortened: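 Radioligand displacement on membranes from pig choroid plexus, detected by filter scintillation counting after 1 h. Tested first at a single 25 uM in duplicate, then in concentration-response for actives; DMSO served as baseline.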
# [10] = target: rat Adrenergic, Alpha 1, Non-selective Receptor (Adra1), Adra1a (gene 29412) (UniProt P43140); assay: NVS_GPCR_rAdra1_NonSelective: NovaScreen (NVS) G Protein-Coupled Receptor Assay for rat Adrenergic, Alpha 1, Non-selective Receptor (Adra1) (AID 2283289)
# Procedure, shortened: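 Chemicals first screened in duplicate at 25 uM, then actives tested in concentration series up to 50 uM. Binding measured as displacement of radioligand from rat forebrain membrane receptors, 1 h, filtration with scintillation readout; DMSO baseline.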
# [11] = target: human Opioid Receptor Mu (Opiate Mu), OPRM1 (gene 4988) (UniProt P35372); assay: NVS_GPCR_hOpiate_mu: NovaScreen (NVS) G Protein-Coupled Receptor Assay for human Opioid Receptor Mu (Opiate Mu) (AID 2283290);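 also: hits lower bound tracer signal versus DMSO meaning displacement of the ligand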
# Procedure, shortened: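 Radioligand displacement binding on membranes from CHO cells expressing the receptor, 2.5 h after dosing, filter-based scintillation counting; loss of signal vs DMSO baseline. Screened in duplicate at 25 uM, actives then run in concentration series.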
# [12] = target: human Vasopressin 1A Receptor (V1A), AVPR1A (gene 552) (UniProt P37288); assay: NVS_GPCR_hV1A: NovaScreen (NVS) G Protein-Coupled Receptor Assay for human Vasopressin 1A Receptor (V1A) (AID 2283284)
# Procedure, shortened: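 Single-concentration duplicate screen at 25 uM, with concentration-response follow-up (top 50 uM) for actives. The assay measured displacement of a radioligand from human platelet-derived receptor after 1.5 h, detected by filtration and scintillation counting.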
# [13] = target: human Neurokinin, NK2 Receptor, TACR2 (gene 6865) (UniProt P21452); assay: NVS_GPCR_hNK2: NovaScreen (NVS) G Protein-Coupled Receptor Assay for human Neurokinin, NK2 Receptor (AID 2283278);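 also: actives reduce bound radioligand signal relative to DMSO baseline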
# Procedure, shortened: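 Radioligand binding on membranes from CHO cells expressing receptor, filter-based scintillation read 4 h after dosing. Initial duplicate screen at 25 uM, actives in concentration series; loss of signal versus DMSO.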
# [14] = target: human Neurotensin Receptor (NTS), NTSR1 (gene 4923) (UniProt P30989); assay: NVS_GPCR_hNTS: NovaScreen (NVS) G Protein-Coupled Receptor Assay for human Neurotensin Receptor (NTS) (AID 2283279)
# Procedure, shortened: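 Compounds competed with a radiolabelled ligand for binding to CHO-derived human neurotensin receptor; bound signal counted after filtration, 1 h. Screened first at a single concentration of 25 uM in duplicate, then concentration series to 50 uM maximum for actives.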
# [15] = target: mouse Cholecystokinin, CCK1 Receptor (CCKA), Cckar (gene 12425) (UniProt O08786); assay: NVS_GPCR_mCCKAPeripheral: NovaScreen (NVS) G Protein-Coupled Receptor Assay for mouse Cholecystokinin, CCK1 Receptor (CCKA) (AID 2283285)
# Procedure, shortened: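 Chemicals were first screened in duplicate at 25 uM, with those meeting threshold (e.g., 30% inhibition) retested in singleton concentration series to 50 uM maximum. Binding of radioligand to mouse pancreatic membranes was read after 2 h by filtration and scintillation counting.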
# [16] = target: human Neuropeptide Receptor Y1 (NPY1), NPY1R (gene 4886) (UniProt P25929); assay: NVS_GPCR_hNPY1: NovaScreen (NVS) G Protein-Coupled Receptor Assay for human Neuropeptide Receptor Y1 (NPY1) (AID 2283276)
# Procedure, shortened: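 Displacement of specific radioligand from NPY1 receptor of SK-N-MC origin, read by filtration and scintillation after 1 h. Compounds first tested at 25 uM in duplicate, then actives in concentration series; signal loss relative to DMSO.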
# [17] = target: human Orphanin, Opioid Related Nociceptin Receptor 1 (ORL1), OPRL1 (gene 4987) (UniProt P41146); assay: NVS_GPCR_hORL1: NovaScreen (NVS) G Protein-Coupled Receptor Assay for human Orphanin, Opioid Related Nociceptin Receptor 1 (ORL1) (AID 2283283)
# Procedure, shortened: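 Cell-free binding using HEK293-derived receptor protein: radioligand displacement measured by filter scintillation 1 hour after dosing. Primary testing at 25 uM in duplicate, followed by singleton concentration series up to 50 uM; DMSO served as negative control.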
# [18] = tested on: rabbit Platelet Activating Factor Receptor (PAF), gene 100354046; assay: NVS_GPCR_rabPAF: NovaScreen (NVS) G Protein-Coupled Receptor Assay for rabbit Platelet Activating Factor Receptor (PAF) (AID 2283287)
# Procedure, shortened: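 Rabbit platelet membrane preparation; radioligand displacement read by filter-based scintillation counting 1 h after dosing, loss of signal versus DMSO. Primary screen in duplicate at 25 uM, actives followed up in concentration series.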
# Sequence of rat Adrenergic, Alpha 1, Non-selective Receptor (Adra1), Adra1a (gene 29412) (P43140 whole entry, looked up): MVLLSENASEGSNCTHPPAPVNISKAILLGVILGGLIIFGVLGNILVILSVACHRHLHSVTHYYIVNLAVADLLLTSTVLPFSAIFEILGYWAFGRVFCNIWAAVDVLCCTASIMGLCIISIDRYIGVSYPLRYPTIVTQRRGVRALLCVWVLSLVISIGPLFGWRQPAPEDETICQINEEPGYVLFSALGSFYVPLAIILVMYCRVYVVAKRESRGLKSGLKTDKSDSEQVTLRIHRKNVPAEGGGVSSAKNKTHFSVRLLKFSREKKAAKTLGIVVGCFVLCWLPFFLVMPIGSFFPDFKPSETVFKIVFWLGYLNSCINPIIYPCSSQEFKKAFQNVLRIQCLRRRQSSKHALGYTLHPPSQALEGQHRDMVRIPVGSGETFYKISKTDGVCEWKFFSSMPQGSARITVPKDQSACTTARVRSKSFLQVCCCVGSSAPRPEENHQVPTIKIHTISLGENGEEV
# Sequence of Muscarinic acetylcholine receptor M5 (Homo sapiens) (P08912 whole entry, looked up): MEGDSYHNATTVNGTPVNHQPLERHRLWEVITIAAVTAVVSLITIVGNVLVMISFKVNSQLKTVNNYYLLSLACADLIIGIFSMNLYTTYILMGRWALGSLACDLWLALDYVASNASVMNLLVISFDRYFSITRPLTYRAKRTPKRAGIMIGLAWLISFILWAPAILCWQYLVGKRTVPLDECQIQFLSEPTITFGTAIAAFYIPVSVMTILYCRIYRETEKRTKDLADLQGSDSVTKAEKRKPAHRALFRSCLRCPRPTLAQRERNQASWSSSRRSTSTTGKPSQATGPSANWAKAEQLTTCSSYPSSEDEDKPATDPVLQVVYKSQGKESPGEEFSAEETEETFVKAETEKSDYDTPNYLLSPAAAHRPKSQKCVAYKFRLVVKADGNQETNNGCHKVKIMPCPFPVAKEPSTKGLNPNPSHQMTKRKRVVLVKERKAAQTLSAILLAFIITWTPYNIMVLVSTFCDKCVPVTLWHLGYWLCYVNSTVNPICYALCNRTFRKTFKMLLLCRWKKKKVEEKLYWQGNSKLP
# Sequence of human Opioid Receptor Delta 1 (Opiate D1), OPRD1 (gene 4985) (P41143 whole entry, looked up): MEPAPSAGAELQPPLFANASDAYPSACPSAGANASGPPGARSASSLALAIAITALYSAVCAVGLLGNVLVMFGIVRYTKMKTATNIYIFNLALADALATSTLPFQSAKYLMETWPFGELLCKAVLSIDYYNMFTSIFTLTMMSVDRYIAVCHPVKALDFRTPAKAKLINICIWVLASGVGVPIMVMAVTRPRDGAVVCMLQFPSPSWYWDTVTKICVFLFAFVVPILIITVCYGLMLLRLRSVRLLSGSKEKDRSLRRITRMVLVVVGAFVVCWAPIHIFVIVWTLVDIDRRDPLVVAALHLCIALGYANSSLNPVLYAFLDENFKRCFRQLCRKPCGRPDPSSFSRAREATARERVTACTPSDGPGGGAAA
# Sequence of mouse Cholecystokinin, CCK1 Receptor (CCKA), Cckar (gene 12425) (O08786 whole entry, looked up): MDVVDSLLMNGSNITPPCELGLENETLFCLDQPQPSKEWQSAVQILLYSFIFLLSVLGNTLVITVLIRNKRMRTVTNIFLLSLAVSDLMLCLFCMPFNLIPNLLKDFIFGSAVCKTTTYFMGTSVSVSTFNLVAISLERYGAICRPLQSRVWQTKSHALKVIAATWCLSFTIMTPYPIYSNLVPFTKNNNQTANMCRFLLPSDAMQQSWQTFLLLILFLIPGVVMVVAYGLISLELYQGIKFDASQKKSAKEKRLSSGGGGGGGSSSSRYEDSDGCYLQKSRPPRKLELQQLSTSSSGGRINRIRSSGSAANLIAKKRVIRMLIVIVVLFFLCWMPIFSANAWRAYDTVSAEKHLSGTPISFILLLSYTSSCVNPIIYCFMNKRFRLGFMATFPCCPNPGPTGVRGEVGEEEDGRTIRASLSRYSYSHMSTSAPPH
# Sequence of Muscarinic acetylcholine receptor M2 (Homo sapiens) (P08172 whole entry, looked up): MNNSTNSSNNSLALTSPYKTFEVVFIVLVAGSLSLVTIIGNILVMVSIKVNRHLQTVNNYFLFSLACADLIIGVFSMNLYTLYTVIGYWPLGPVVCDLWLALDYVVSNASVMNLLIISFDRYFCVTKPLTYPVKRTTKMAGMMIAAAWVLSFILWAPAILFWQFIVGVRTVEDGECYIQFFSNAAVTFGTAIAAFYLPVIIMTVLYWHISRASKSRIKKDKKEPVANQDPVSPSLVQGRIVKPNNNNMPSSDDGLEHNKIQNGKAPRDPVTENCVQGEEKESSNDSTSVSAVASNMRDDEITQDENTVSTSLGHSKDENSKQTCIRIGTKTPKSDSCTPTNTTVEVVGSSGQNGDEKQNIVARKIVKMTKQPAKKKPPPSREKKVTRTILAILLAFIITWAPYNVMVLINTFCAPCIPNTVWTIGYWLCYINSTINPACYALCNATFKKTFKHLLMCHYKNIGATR
# Sequence of Muscarinic acetylcholine receptor M3 (Homo sapiens) (P20309 whole entry, looked up): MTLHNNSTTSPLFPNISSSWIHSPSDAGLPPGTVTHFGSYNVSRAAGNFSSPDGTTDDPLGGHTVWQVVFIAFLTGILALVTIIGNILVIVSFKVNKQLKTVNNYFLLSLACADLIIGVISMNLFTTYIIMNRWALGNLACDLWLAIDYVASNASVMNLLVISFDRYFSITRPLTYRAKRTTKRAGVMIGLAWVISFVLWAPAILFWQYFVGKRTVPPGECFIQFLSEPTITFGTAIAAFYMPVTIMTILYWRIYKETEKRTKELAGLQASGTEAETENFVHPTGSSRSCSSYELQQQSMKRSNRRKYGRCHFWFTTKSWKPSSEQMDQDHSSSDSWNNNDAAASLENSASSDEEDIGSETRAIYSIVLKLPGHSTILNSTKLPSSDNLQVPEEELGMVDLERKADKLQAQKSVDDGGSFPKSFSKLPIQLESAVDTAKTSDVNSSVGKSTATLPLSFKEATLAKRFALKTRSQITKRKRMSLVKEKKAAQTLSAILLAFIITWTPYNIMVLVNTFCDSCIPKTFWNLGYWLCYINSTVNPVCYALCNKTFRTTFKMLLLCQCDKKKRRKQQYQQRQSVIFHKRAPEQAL
# Sequence of human Neurokinin, NK2 Receptor, TACR2 (gene 6865) (P21452 whole entry, looked up): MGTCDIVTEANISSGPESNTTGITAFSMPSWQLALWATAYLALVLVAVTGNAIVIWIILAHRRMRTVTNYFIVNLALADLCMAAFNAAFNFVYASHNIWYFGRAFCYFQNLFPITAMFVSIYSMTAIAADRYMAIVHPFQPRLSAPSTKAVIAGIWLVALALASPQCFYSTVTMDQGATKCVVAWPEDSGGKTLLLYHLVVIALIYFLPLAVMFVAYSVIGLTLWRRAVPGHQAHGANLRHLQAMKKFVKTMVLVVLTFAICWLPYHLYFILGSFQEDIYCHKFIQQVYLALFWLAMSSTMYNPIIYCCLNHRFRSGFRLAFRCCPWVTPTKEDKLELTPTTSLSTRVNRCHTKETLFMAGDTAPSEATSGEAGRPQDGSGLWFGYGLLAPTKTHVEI
# Sequence of human Muscarinic, M4 Receptor, CHRM4 (gene 1132) (P08173 whole entry, looked up): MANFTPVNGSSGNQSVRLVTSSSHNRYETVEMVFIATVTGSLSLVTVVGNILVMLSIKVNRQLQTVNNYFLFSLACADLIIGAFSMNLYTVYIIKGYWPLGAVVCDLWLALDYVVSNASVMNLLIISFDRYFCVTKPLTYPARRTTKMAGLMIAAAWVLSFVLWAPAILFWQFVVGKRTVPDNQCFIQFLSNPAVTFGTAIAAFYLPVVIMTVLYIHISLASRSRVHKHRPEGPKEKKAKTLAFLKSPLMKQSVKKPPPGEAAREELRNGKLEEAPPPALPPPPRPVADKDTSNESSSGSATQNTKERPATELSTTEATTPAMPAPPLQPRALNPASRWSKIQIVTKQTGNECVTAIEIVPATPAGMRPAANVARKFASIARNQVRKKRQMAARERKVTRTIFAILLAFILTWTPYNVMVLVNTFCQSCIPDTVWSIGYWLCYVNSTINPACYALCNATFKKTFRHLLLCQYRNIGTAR
# Sequence of human Thromboxane A2 Receptor (TXA2), TBXA2R (gene 6915) (P21731 whole entry, looked up): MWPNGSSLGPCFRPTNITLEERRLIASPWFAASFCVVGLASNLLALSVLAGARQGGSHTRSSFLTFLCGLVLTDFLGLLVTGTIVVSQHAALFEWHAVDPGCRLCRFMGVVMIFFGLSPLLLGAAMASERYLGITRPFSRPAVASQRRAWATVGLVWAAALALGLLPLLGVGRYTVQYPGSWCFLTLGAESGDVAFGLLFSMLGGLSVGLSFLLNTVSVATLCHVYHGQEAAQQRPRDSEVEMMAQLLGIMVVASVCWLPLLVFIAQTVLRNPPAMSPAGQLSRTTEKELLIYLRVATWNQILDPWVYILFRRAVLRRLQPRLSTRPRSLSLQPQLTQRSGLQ
# Sequence of human Opioid Receptor Mu (Opiate Mu), OPRM1 (gene 4988) (P35372 whole entry, looked up): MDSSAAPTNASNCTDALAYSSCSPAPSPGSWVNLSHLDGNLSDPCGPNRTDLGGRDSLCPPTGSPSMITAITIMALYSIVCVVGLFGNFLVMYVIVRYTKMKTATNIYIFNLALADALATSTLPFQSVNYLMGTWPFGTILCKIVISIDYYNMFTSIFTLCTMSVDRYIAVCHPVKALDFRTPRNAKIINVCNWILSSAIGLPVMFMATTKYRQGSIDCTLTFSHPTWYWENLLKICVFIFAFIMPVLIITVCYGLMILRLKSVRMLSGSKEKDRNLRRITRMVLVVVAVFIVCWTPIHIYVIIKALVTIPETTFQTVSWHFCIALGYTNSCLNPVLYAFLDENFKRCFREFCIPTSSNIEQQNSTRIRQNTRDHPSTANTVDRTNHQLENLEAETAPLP
# Sequence of rat Serotonin, 5-Hydroxytryptamine Receptor 1 (5HT1), Non-Selective Binding, Htr1a (gene 24473) (P19327 whole entry, looked up): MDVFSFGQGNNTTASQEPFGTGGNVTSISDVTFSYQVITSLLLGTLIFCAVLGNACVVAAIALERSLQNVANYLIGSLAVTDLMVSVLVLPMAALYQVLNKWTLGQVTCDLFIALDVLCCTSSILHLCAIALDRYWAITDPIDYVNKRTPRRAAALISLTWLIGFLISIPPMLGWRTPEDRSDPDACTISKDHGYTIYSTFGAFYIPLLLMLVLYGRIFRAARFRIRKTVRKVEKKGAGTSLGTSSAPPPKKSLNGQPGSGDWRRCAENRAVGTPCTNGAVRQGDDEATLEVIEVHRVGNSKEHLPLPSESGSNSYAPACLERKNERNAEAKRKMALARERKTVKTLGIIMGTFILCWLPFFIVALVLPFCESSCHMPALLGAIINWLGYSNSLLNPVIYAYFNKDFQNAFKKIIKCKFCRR
smiles,measurement,setting,value
CCCCC(CC)COC(=O)CCCCC(=O)OCC(CC)CCCC (configuration not stated),outcome,[1],inactive
same,AC50,[2],13.8 µM (active)
CCCCC(CC)COC(=O)CCCCC(=O)OCc1ccccc1 (configuration not stated),AC50,[2],12.7 µM (active)
CC1=C(/C=C/C(C)=C/C=C/C(C)=C/C(=O)O)C(C)(C)CCC1,AC50,[3],4.36 µM (active)
CCN(CC)CCNc1ccc(CNC=O)c2sc3ccc(OC)cc3c(=O)c12,AC50,[4],8.94 µM (active)
same,AC50,[5],11.7 µM (active)
same,AC50,[6],8.13 µM (active)
same,AC50,[7],7.21 µM (active)
same,outcome,[8],inactive
same,AC50,[9],13.5 µM (active)
same,AC50,[10],20.1 µM (active)
same,AC50,[11],9.79 µM (active)
CC#C[C@]1(O)CC[C@H]2[C@@H]3CCC4=CC(=O)CCC4=C3[C@@H](c3ccc(N(C)C)cc3)C[C@@]21C,AC50,[11],0.908 µM (active)
N#C[C@@H]1CC(F)(F)CN1C(=O)CNC1CC2CCC(C1)N2c1ncccn1 (some centres not stated),outcome,[12],inactive
C=C(C)C(=O)OCCC(F)(F)C(F)(F)C(F)(F)C(F)(F)C(F)(F)C(F)(F)F,outcome,[2],inactive
same,outcome,[3],inactive
CN1CCC[C@H]1c1cccnc1,outcome,[6],inactive
same,outcome,[7],inactive
Nc1cccc2c(N)cccc12,outcome,[13],inactive
same,outcome,[2],inactive
CCc1nn(C2CCCCC2)c2cc(C3(C#N)CCC(C(=O)O)CC3)ccc12 (configuration not stated),outcome,[8],inactive
CCCCCCCC(=O)O,outcome,[4],inactive
same,outcome,[5],inactive
same,AC50,[6],6.66 µM (active)
CC(C)(C)CC(C)(C)c1ccc(O)c(-n2nc3ccccc3n2)c1,AC50,[14],19.4 µM (active)
O=C(O)Cc1cc(I)c(Oc2cc(I)c(O)c(I)c2)c(I)c1,outcome,[15],inactive
same,outcome,[10],inactive
same,AC50,[11],14.3 µM (active)
ClC1=C(Cl)C(Cl)(Cl)C(Cl)=C1Cl,outcome,[15],inactive
CC(C)CCCCCCOC(=O)CCCCC(=O)OCCCCCCC(C)C,outcome,[11],inactive
CCCOc1sc(C(=O)N2CCC(c3cc(CN)ccc3F)CC2)c(C)c1Br,AC50,[4],11.3 µM (active)
same,AC50,[5],12.2 µM (active)
same,AC50,[6],11.1 µM (active)
same,AC50,[7],4.84 µM (active)
same,AC50,[16],13.5 µM (active)
same,AC50,[13],7.85 µM (active)
same,AC50,[8],9.25 µM (active)
same,outcome,[2],inactive
same,AC50,[17],24 µM (active)
same,outcome,[12],inactive
same,AC50,[15],27.1 µM (active)
same,AC50,[3],5.18 µM (active)
same,AC50,[18],23.2 µM (active)
same,AC50,[9],16.6 µM (active)
same,AC50,[10],20.6 µM (active)
same,AC50,[11],3.97 µM (active)
CCCCCCCCCCCCCC[N+](C)(C)C,AC50,[5],1.07 µM (active)
same,AC50,[13],4.81 µM (active)
same,AC50,[11],8.19 µM (active)
CC(=O)NC1(c2cccc(F)c2)CCN(CC[C@@]2(c3ccc(Cl)c(Cl)c3)CN(c3ccccc3)C(=O)CO2)CC1,AC50,[5],8.68 µM (active)
same,AC50,[6],13.9 µM (active)
same,AC50,[7],10.6 µM (active)
same,AC50,[13],0.00268 µM (active)
same,outcome,[8],inactive
same,AC50,[9],3.53 µM (active)
same,AC50,[10],11.8 µM (active)
same,AC50,[11],10.3 µM (active)
